This note sets out measurements from paper PMC7862700, “An all-to-all approach to the identification of sequence-specific readers for epigenetic DNA modifications on cytosine”.

What all share (test): DAPPL (digital affinity profiling via proximity ligation, sequencing); 10 mM Tris-HCl pH 7.5, 50 mM NaCl, 1 mM DTT, 4% glycerol, room temperature, 30 min; GST-TFs on glutathione beads, 16-mer random dsDNA library, 0.1% formaldehyde crosslink after washing; high values mean tight binding
One assay concerns the target T1, FEV (Homo sapiens, UniProt Q99581 1-238).
T1 sequence: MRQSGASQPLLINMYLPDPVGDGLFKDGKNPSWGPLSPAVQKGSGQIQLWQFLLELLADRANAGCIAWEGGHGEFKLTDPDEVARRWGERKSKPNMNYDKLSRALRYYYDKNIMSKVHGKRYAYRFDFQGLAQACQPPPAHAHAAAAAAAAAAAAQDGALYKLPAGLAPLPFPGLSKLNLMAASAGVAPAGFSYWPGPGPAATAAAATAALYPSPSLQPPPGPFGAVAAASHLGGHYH
As to conditions: protein: recombinant; tags: N-terminal GST; dsDNA, one strand shown. The essentials:
(§1)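 A tag-only sample was pooled with DNA-barcoded human transcription factors that had been expressed in yeast as GST fusions and captured on glutathione beads. The pools were incubated for 30 min at room temperature with 200 nmole of a random double-stranded 16-mer DNA library in Tris/NaCl/DTT/glycerol buffer, then washed, crosslinked with 0.1% formaldehyde, proximity-ligated (BsaI/T4 ligase, 1 h, 37 °C), PCR-amplified and sequenced on an Illumina NextSeq500. Binding signal is each hexamer's read frequency for a factor divided by its frequency for the tag-only sample.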

For a further assay, the target named is ETV5 (Homo sapiens, UniProt P41161 1-510). As to conditions: protein: recombinant; tags: N-terminal GST; dsDNA, one strand shown. Summed up:
as §1

The target in a further assay is HSF1 (Homo sapiens, UniProt Q00613 1-529). The settings on record: protein: recombinant; tags: N-terminal GST; chain copies: 3; dsDNA, one strand shown. The essentials:
as §1

The next assay deals with T2, SPIC (Homo sapiens, UniProt Q8N5J4 1-248).
T2 sequence: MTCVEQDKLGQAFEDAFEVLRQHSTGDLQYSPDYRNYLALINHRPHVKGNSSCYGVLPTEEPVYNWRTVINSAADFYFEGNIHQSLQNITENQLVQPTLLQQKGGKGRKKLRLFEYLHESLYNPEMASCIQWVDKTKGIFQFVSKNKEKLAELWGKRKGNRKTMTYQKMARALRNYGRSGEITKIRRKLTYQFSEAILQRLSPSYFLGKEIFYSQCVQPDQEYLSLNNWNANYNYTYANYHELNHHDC
As to conditions: protein: recombinant; tags: N-terminal GST; dsDNA, one strand shown. The essentials: as §1

The next assay addresses ELF4 (Homo sapiens, UniProt Q99607 1-663). The settings on record: protein: recombinant; tags: N-terminal GST; dsDNA, one strand shown. The essentials:
as §1

In another assay the target is T3, ELK4 (Homo sapiens, UniProt P28324-2 1-405).
T3 sequence: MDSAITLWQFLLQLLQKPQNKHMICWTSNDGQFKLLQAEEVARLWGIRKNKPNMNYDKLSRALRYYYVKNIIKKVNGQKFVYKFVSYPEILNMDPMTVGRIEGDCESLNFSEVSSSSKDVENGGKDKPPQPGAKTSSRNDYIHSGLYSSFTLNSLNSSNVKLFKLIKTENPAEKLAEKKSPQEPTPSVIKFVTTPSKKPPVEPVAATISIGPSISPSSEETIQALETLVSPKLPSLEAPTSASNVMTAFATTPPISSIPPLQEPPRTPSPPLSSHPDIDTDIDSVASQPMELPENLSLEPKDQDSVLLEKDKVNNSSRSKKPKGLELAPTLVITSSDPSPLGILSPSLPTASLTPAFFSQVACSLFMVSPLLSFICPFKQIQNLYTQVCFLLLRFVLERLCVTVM
As to conditions: protein: recombinant; tags: N-terminal GST; dsDNA, one strand shown. The essentials: as §1

Another assay concerns the target T4, ETV2 (Homo sapiens, UniProt O00321 1-342).
T4 sequence: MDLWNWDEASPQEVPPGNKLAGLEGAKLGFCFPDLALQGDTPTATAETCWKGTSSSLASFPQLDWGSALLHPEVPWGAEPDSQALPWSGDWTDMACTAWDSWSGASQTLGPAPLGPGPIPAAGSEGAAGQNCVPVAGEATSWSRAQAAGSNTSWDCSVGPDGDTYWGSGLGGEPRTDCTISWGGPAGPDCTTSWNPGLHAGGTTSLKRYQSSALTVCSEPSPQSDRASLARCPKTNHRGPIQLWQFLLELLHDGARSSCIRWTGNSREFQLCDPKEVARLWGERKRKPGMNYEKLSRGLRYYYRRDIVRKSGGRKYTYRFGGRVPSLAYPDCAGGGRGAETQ
As to conditions: protein: recombinant; tags: N-terminal GST; dsDNA, one strand shown. The essentials:
as §1

The next assay addresses T5, ELF3 (Homo sapiens, UniProt P78545 1-371).
T5 sequence: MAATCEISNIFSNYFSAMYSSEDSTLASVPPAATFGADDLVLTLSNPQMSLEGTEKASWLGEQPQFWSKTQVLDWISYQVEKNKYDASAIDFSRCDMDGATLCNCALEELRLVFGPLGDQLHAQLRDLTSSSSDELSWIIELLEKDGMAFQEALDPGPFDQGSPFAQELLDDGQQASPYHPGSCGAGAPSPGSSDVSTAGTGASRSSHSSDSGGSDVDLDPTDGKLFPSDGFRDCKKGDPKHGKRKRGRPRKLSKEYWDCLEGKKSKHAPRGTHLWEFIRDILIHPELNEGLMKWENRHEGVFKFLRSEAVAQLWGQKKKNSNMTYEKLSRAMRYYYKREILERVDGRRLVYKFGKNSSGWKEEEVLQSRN
As to conditions: protein: recombinant; tags: N-terminal GST; dsDNA, one strand shown. The essentials:
as §1

The next assay deals with CRX (Homo sapiens, UniProt O43186 1-299). The settings on record: protein: recombinant; tags: N-terminal GST; dsDNA, one strand shown. The essentials: as §1
Sequence of CRX (O43186 whole entry): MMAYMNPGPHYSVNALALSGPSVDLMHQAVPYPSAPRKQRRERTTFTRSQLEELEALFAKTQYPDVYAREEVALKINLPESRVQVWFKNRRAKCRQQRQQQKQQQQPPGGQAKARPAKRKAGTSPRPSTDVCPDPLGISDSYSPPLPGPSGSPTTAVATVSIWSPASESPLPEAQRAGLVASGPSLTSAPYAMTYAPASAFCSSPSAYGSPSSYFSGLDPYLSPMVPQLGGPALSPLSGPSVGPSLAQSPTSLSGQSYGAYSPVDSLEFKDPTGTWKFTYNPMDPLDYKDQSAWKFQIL
A further assay concerns the target ETV1 (Homo sapiens, UniProt P50549 1-477). The settings on record: protein: recombinant; tags: N-terminal GST; dsDNA, one strand shown. Summed up: as §1
The target in another assay is T6, ERF (Homo sapiens, UniProt P50548 1-548).
T6 sequence: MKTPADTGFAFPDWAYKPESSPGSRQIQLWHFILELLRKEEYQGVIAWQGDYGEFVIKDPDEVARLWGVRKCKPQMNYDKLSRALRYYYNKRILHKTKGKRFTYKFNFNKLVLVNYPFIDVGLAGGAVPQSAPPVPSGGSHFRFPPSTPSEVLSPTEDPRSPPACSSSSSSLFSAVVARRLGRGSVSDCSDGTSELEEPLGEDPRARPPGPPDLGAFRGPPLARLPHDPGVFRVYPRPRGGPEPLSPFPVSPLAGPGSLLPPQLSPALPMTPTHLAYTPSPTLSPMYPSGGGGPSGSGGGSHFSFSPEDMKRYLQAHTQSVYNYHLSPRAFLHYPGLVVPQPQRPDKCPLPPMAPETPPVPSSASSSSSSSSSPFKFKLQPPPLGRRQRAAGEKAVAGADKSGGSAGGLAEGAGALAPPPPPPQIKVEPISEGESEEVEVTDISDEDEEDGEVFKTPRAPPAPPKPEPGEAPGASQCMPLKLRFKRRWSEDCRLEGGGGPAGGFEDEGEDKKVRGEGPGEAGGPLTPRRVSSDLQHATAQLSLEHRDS
The settings on record: protein: recombinant; tags: N-terminal GST; dsDNA, one strand shown. Summed up: as §1

The target of a further assay is T7, ETV3L (Homo sapiens, UniProt Q6ZN32 1-361).
T7 sequence: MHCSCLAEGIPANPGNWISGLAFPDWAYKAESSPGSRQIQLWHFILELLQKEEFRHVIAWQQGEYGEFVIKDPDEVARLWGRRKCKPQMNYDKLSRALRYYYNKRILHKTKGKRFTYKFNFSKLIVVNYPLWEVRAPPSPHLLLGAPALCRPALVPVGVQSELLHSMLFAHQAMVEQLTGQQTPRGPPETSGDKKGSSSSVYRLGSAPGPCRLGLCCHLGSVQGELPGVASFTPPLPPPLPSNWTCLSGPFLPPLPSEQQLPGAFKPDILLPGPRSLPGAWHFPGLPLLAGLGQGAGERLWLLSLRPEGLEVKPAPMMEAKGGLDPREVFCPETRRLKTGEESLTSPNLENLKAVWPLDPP
As to conditions: protein: recombinant; tags: N-terminal GST; dsDNA, one strand shown. The essentials:
as §1

The next assay addresses T8, ETS2 (Homo sapiens, UniProt P15036 1-469).
T8 sequence: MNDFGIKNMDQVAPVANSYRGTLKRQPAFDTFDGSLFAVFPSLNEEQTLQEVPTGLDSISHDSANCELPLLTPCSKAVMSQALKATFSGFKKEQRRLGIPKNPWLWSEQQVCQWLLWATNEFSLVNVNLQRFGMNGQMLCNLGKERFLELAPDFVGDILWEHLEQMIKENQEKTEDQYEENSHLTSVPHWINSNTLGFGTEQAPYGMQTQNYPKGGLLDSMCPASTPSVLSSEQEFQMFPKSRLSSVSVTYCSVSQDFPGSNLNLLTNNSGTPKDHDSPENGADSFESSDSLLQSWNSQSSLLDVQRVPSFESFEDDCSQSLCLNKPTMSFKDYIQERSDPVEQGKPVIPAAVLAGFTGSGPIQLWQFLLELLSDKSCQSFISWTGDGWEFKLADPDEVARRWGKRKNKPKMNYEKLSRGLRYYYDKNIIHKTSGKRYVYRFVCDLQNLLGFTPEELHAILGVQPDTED
As to conditions: protein: recombinant; tags: N-terminal GST; dsDNA, one strand shown. The essentials:
as §1

A further assay deals with T9, SPDEF (Homo sapiens, UniProt O95238 1-335).
T9 sequence: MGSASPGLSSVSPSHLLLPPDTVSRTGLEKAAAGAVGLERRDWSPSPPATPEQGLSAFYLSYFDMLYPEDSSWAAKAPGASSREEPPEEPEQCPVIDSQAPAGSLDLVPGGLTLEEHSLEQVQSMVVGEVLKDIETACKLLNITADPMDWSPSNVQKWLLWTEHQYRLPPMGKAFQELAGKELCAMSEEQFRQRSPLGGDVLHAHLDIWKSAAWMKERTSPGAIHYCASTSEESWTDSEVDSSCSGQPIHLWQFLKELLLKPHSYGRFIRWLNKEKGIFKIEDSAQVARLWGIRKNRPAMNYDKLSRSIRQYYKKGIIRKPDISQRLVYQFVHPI
As to conditions: protein: recombinant; tags: N-terminal GST; dsDNA, one strand shown. The essentials:
as §1

The target of the next assay is T10, ETV7 (Homo sapiens, UniProt Q9Y603 1-341).
T10 sequence: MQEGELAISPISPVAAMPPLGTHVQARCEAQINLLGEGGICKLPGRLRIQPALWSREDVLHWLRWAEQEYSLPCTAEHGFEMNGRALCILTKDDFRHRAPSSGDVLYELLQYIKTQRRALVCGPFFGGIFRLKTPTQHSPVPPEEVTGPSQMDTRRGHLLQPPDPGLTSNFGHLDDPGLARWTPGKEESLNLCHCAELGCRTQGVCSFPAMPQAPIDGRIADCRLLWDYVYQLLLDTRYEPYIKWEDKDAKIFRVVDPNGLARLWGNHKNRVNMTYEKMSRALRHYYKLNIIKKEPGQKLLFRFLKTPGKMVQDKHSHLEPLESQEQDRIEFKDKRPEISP
The settings on record: protein: recombinant; tags: N-terminal GST; dsDNA, one strand shown. The essentials: as §1

For the next assay, the target named is T11, ELF5 (Homo sapiens, UniProt Q9UKW6-2 1-255).
T11 sequence: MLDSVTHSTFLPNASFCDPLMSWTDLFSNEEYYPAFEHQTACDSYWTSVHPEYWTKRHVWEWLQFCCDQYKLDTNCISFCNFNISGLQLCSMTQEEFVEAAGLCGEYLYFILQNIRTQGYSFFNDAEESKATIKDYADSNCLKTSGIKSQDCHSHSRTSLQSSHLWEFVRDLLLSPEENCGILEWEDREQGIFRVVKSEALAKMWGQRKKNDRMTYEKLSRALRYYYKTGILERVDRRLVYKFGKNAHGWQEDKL
As to conditions: protein: recombinant; tags: N-terminal GST; dsDNA, one strand shown. The essentials: as §1

A further assay addresses T12, ETV3 (Homo sapiens, UniProt P41162-2 1-143).
T12 sequence: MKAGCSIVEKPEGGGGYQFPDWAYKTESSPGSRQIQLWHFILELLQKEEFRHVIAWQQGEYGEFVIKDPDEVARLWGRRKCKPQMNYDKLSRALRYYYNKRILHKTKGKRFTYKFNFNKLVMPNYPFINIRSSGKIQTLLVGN
The settings on record: protein: recombinant; tags: N-terminal GST; dsDNA, one strand shown. Summed up:
as §1

The target in another assay is ETV6 (Homo sapiens, UniProt P41212 1-452). The settings on record: protein: recombinant; tags: N-terminal GST; dsDNA, one strand shown. Summed up: as §1
Sequence of ETV6 (P41212 whole entry): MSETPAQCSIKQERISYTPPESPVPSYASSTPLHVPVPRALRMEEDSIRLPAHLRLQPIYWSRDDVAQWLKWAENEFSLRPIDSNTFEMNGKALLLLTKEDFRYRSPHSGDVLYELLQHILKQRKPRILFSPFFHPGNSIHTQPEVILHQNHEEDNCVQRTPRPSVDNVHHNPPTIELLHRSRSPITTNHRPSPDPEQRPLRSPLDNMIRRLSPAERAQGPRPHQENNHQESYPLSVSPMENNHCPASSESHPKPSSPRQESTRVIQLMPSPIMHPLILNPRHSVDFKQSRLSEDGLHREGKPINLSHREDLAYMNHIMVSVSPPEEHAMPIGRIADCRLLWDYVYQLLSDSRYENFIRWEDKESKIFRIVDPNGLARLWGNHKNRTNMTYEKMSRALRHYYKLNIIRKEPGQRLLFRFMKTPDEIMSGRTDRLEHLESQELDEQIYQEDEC

Sequence of HSF1 (Q00613 whole entry): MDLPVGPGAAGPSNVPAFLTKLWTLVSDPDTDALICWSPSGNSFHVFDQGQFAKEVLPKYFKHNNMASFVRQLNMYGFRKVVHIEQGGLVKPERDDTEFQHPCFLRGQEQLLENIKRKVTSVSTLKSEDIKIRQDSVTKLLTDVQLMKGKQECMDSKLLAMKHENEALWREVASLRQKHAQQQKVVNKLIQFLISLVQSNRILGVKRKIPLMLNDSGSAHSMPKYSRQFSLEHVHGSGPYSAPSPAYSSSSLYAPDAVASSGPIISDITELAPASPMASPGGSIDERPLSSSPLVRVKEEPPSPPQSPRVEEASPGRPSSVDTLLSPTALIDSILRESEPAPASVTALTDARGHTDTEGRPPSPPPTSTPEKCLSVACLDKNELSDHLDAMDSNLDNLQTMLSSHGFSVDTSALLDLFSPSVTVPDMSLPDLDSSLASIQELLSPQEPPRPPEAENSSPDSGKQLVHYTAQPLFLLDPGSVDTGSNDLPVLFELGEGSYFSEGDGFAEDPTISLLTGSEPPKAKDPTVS
Sequence of ETV1 (P50549 whole entry): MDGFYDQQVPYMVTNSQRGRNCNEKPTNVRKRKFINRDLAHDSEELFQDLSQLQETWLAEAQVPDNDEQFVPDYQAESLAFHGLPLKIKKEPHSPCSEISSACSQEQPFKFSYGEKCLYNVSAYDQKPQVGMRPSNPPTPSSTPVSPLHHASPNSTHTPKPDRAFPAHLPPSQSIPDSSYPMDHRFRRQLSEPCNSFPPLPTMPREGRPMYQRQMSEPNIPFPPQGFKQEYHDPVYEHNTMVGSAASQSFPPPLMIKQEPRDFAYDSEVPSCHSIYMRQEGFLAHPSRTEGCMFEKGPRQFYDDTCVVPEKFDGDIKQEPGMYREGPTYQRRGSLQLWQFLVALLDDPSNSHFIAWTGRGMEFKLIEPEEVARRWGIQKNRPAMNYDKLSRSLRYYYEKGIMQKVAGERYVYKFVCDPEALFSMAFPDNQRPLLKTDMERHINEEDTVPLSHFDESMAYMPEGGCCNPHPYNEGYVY
Sequence of ELF4 (Q99607 whole entry): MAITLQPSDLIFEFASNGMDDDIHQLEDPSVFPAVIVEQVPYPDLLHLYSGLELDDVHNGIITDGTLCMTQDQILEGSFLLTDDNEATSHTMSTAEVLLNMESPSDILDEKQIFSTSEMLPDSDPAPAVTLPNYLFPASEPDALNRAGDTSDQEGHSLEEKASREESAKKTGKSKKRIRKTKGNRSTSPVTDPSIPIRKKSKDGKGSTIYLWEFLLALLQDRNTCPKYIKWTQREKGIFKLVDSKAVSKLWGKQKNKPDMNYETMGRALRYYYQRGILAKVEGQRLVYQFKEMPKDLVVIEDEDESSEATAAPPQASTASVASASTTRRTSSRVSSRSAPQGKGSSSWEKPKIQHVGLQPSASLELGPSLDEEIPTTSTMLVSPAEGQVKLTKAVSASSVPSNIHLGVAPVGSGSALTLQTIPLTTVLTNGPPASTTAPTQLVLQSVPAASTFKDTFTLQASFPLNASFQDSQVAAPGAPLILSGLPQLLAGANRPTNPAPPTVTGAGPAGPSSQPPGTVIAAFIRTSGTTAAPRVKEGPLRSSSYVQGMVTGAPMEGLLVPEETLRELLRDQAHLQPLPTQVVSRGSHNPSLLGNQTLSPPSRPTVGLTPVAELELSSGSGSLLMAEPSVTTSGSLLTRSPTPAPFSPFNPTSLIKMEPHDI
Sequence of ETV5 (P41161 whole entry): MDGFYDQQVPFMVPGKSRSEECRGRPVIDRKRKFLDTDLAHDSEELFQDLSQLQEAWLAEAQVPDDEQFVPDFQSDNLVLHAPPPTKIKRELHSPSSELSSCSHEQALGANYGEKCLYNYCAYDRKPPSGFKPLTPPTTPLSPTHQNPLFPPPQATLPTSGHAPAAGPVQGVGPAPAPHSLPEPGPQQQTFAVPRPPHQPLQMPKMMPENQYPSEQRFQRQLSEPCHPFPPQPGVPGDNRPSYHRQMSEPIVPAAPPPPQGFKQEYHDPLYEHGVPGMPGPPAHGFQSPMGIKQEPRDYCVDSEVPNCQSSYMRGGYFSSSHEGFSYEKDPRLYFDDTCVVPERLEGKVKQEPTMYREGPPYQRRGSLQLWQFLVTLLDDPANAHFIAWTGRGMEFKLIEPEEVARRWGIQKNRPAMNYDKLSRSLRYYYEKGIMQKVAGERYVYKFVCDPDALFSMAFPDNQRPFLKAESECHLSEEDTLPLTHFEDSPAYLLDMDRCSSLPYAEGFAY

For CTGCTC, the binding signal with FEV was 1.31 fold enrichment (6-mer frequency, TF over GST control); with ETV5, 1.26 fold enrichment (6-mer frequency, TF over GST control); in the assay with HSF1, 1.17 fold enrichment (6-mer frequency, TF over GST control); with SPIC, 1.39 fold enrichment (6-mer frequency, TF over GST control); in the assay with ELF4, 1.29 fold enrichment (6-mer frequency, TF over GST control); with ELK4, 1.45 fold enrichment (6-mer frequency, TF over GST control). Moreover, the binding signal was 1.35 fold enrichment (6-mer frequency, TF over GST control) with ETV2; 1.18 fold enrichment (6-mer frequency, TF over GST control) with ELF3; 1.22 fold enrichment (6-mer frequency, TF over GST control) in the assay with CRX; 1.21 fold enrichment (6-mer frequency, TF over GST control) in the assay with ETV1; 1.29 fold enrichment (6-mer frequency, TF over GST control) with ERF; 1.43 fold enrichment (6-mer frequency, TF over GST control) with ETV3L. Besides, the binding signal with ETS2 is 1.28 fold enrichment (6-mer frequency, TF over GST control); in the assay with SPDEF it was 1.26 fold enrichment (6-mer frequency, TF over GST control); with ETV7, 1.29 fold enrichment (6-mer frequency, TF over GST control); in the assay with ELF5, 1.29 fold enrichment (6-mer frequency, TF over GST control); with ETV3, 1.22 fold enrichment (6-mer frequency, TF over GST control); with ETV6, 1.16 fold enrichment (6-mer frequency, TF over GST control).
